Screening results from PubChem BioAssay.
An excerpt weighted towards active compounds, which were near 12% of everything screened.
JMJD2A Tudor – qHTS Assay for Inhibitors of JMJD2A-Tudor Domain; Lysine-specific demethylase 4A (Homo sapiens), O75164; AlphaScreen JMJD2A-Tudor / H3K4me3 peptide binding; Potency, µM (highest dose often 114 µM), for the others: at the highest dose activity change, negative = inhibition, most hits filed as inhibitors; hit rate 4.4% among 390,000; further: on the % scale 0 is the no-effect control and ±100 the full control effect; nearly all actives have a fitted effect of over 50% in size
L3MBTL1 inh – qHTS Assay for the Inhibitors of L3MBTL1; AlphaScreen L3MBTL1–H3K9me1 peptide binding; Potency, µM (doses to about 57.1 µM), without a hit: top-dose activity, negative = inhibition, actives largely listed as inhibitors; hit rate 0.66% among 230,000; AID 485360, 2010; further: on the % scale 0 is the no-effect control and ±100 the full control effect; nearly all actives have a fitted effect of over 60% in size
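L3MBTL1 (50 nM) pre-complexed 30 min with biotinylated H3(1-15)K9me1 peptide (75 nM), then compounds added for 30 min at room temperature; AlphaScreen streptavidin donor/nickel chelate acceptor beads (10 ug/mL final) read after 30 min dark incubation.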
Sfp PPTase inh – qHTS Assay for Inhibitors of Bacillus subtilis Sfp phosphopantetheinyl transferase (PPTase); Potency, µM, for the others: largest response in the series, negative = inhibition, hits mostly inhibitors; hit rate 3.5% among 310,000; 4'-phosphopantetheinyl transferase ffp (Bacillus subtilis), Q9F4F7; AID 1490, 2009; Biochemical Sfp PPTase activity, qHTS;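 further: the enzyme is Sfp with the accession as filed and its product quenches rhodamine fluorescence; 0% = enzyme reaction without inhibitor and -100% = no enzyme wells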
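Reaction rates are the 30-min fluorescence difference (ex 525, em 598 nm) in wells containing 15 nM Sfp, 5 uM rhodamine-CoA and 12.5 uM BHQ-2-YbbR at pH 7.6 with 10 mM MgCl2.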
BAZ2B inh – qHTS Assay for Inhibitors of BAZ2B. Bromodomain adjacent to zinc finger domain protein 2B (Homo sapiens), Q9UIF8. AlphaScreen BAZ2B-H3K14Ac peptide displacement. Potency, µM (series often up to 114 µM), inactives show top-dose activity change, negative = inhibition, hits mostly inhibitors. hit rate 4.4% among 360,000; further: on the % scale 0 is the no-effect control and ±100 the full control effect; nearly all actives have a fitted effect of over 60% in size
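Protein-peptide AlphaScreen: BAZ2B 50 nM, b-H3K14Ac 50 nM, 1x PBS pH 7.4 + 0.01% Tween-20. Preincubation 30 min RT; cpd 30 min RT (top 110 uM); beads 20 min RT, light-protected.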
HP1b binding inh – HTS for Inhibitors of HP1-beta Chromodomain Interactions with Methylated Histone Tails; Potency, µM (series often up to 114 µM), for inactives: at the highest dose activity change, negative = inhibition, hits mostly inhibitors; hit rate 0.56% among 390,000; AID 540317, 2011; AlphaScreen HP1-beta / biotin-H3K9me3 peptide binding; further: nearly all actives have a fitted effect of over 70% in size
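AlphaScreen: HP1-beta (50 nM) preformed 30 min with biotin-H3(1-18)K9me3 peptide (50 nM) in PBS pH 7.4, 0.01% Tween-20. Compound added for 30 min at RT, then streptavidin donor/nickel chelate acceptor beads (10 ug/mL) for 30 min.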
G9a inh – qHTS Assay for Inhibitors of Histone Lysine Methyltransferase G9a; G9a H3K9 monomethylation, AlphaScreen, 2 h; Potency, µM (doses to about 102 µM), without a hit: at the top dose activity, negative = inhibition, hits mostly inhibitors; hit rate 8.8% among 350,000; further: on the % scale 0 is the no-effect control and ±100 the full control effect; nearly all actives have a fitted effect of over 75% in size
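Step 1: enzyme (final 20 nM) with compound, 15 min RT. Step 2: substrate peptide 500 nM and SAM 20 uM, 2 h RT. Step 3: anti-H3K9me1 antibody and AlphaScreen beads, 10 min, then plate read.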
Starred values were filed as active, the others as inactive; ? = inconclusive; / = no result shown; ! = not active in a repeat; [ ] = another dose, or the depositor's remark. The call rests on the fitted dose curve; in most records, active means well fitted curve in the direction sought with a large enough effect; inconclusive means small, poorly fitted or top-dose-only effect, or another doubt; inactive means no such curve, though single readings can be large; an effect the other way counts as inactive or inconclusive. Potency means the concentration at half of the fitted maximal effect.

SMILES	JMJD2A Tudor	L3MBTL1 inh	Sfp PPTase inh	BAZ2B inh	HP1b binding inh	G9a inh
CC1C(=O)OC2C1CCC1(C)CCC(=O)C(C)C21 (stereo not given)	50.1µM*	/	-29.9%	12.8%	51.0%	22.4µM*
CC(C)OCCCNC(=O)c1ccc(Br)cc1	8.4%	9.9%	2.6%	-0.2%[57.1 µM]	21.4%	5.3%
O=C(NC(=S)NCC1CCCO1)c1ccccc1Br (stereo not given)	-4.0%	3.6%	2.7%	0.9%	15.2%	13.2%[59 µM]
COc1cc(OC)c2c(O)c3c(c(-c4c5c(c(O)c6c(OC)cc(OC)cc46)CO[C@@H](C)[C@H]5O)c2c1)[C@H](O)[C@H](C)OC3	50.1µM*	?	?	44.7µM*	?	8.6%[12.7 µM]
Cc1noc(C)c1C(=O)OC(C)C(=O)NC(C)c1ccc(Cl)cc1Cl (stereo not given)	6.5%	50.4%	/	/	39.0%	/
CC(C)(C(O)c1ccc([N+](=O)[O-])cc1)[N+](=O)[O-] (stereo not given)	/	/	-9.2%	/	/	/
COc1ccc2c(c1OC)C(Cc1ccccc1)N1CCc3cc4c(cc3C1C2)OCO4 (stereo not given)	/	/	56.2µM*	/	/	/
Cc1ccccc1N1CCN(S(=O)(=O)Cc2ccccc2)CC1	17.3%	/	9.9%	2.9%	60.9%	38.2%
COc1ccc(-n2c(=O)c3c4c(sc3n(Cc3ccc(C(C)(C)C)cc3)c2=O)CCC4)c(OC)c1	?	/	/	-32.2%	-7.8%	?
COc1ccc(-n2c(=O)c3c4c(sc3n(Cc3ccc(C)cc3C)c2=O)CCC4)c(OC)c1	-32.4%	/	/	?	-3.1%	?
COc1ccc(C(=O)N/N=C(\C)c2ccccn2)cc1OC	22.4µM*	/	7.5%	7.94µM*	40.6%	/
Cc1ccc(-n2c(N)cc(=O)nc2SCC(=O)NC2CCCCC2)cc1C	-5.5%	/	17.7%	2.8%	22.9%	/
N#Cc1c(N2CCOCC2)nc(-c2ccco2)c2c1CCCC2	18.9%	28.8%	44.7µM*	20.5%	59.2%	22.4µM*
COc1ccc(S(=O)(=O)N2CC(=O)Nc3ccccc32)cc1C	-13.8%	/	27.3%	-4.2%	29.7%	24.8%
CCCc1cnc2c(c1SCC(=O)NCc1ccc(C)cc1)c(=O)n(C)c(=O)n2C	-14.3%	/	/	-22.5%	0.6%	10µM*
Cc1ccc(/C=C2\Sc3ccccc3C2=O)s1	-26.5%	-20.1%	0.5%	8.91µM*	-15.7%	11.6%[0.501 µM]
CCN(Cc1cccs1)C(=O)CN1C(=O)NC(c2ccccc2)(c2ccccc2)C1=O	-29.7%	-2.6%	/	-3.6%	7.2%	7.94µM*
CCN(CC)S(=O)(=O)c1cccc(NC(=O)CCNC(=O)NC23CC4CC(CC(C4)C2)C3)c1	-27.4%	1.2%	/	-31.8%	8.5%	50.1µM*
COc1ccc(-c2cc(C)no2)cc1S(=O)(=O)NCCCN1CCCCCC1	-20.3%	/	-8.9%	-5.5%	31.8%	13.1%[59 µM]
CCCCC(=O)Nc1nc2c(s1)COc1ccccc1-2	-9.9%	-94.0%	-1.3%	12.0%	24.3%	/
O=C1CC(=O)NC(SCC(=O)Nc2ccccc2[N+](=O)[O-])=N1	35.5µM*	/	?	39.8µM*	?	25.1µM*
COc1ccccc1C(=O)NCCN1CCN(c2ccccc2)CC1	-6.3%	-0.1%	-1.8%	2.5%	12.5%	/
CNC(=O)c1ccc(NC(=O)Cc2ccc(S(=O)(=O)N3CCOCC3)s2)cc1	3.1%	-1.9%	/	-16.8%	12.5%	44.7µM*
CCOc1ccc(C(=O)NCc2nnnn2-c2ccc(C)c(C)c2)cc1OCC	-5.5%	/	/	6.0%	28.2%[57 µM]	3.5%[59 µM]
